Inconclusive results are not listed. Where a call stands in place of a potency, no number is given. Unmarked numbers belong to inactive results. The source made the active and inactive calls. The call rests on the fitted dose curve.
assay: qHTS assay to identify small molecule antagonists of the sonic hedgehog signaling (Shh) pathway (AID 1259369); conditions: NIH/3T3 Gli1-Luc reporter, Shh antagonist, luminescence 24 h; series mostly up to 92.4 µM; further: nearly all actives have a fitted effect of over 45% in size
Source text: U.S. Tox21 Program National Center for Advancing Translational Sciences [NCATS] NIH Chemical Genomics Center [NCGC] U.S. Environmental Protection Agency [EPA] National Institutes of Environmental Health Sciences [NIEHS] National Toxicology Program [NTP] U.S. Food and Drug Administration [FDA] Tox21 Assay Overview: The sonic hedgehog (Shh) pathway is essential for normal embryonic development. Dysregulation of the Shh pathway can cause severe developmental defects in organs. Therefore chemicals that interfere with the pathway are potential developmental toxicants. A cell line designated 3T3Gli1-Luc (DMB/OARSA/CFSAN/FDA, Laurel, MD), a NIH/3T3 derived clone containing stably integrated Gli1-Luc reporter is used to detect chemical interference of the Shh pathway, by changes in the expression of the firefly Luc gene under the control of the Gli1 transcriptional response element. This cell line was used to screen Tox21 libraries for identifying and prioritizing the potential developmental toxicants that interfere Shh pathway. Conditioned medium-stimulated mode was used to screen for chemicals inhibiting Shh signaling.
Tox21 Assay Protocol Summary: 3T3 Gli1-Luc cells were dispensed at 2,000 per well in 5uL of culture medium into white solid bottom 1536-well plates (Greiner Bio-One, Monroe, NC) using a Multidrop Combi (Thermo Scientific, Waltham, MA) dispenser. The assay plates were incubated at 37 C and 5% CO2 for 4hr, and then 23nL of compounds dissolved in DMSO and positive control were transferred using a Pintool station (Wako, San Diego, CA). The compound transfer was followed by the addition of 1ul conditioned medium or assay buffer using two separate tips of Flying Reagent Dispenser (FRD, Aurora Discovery, San Diego, CA). The assay plates were incubated at 37C and 5% CO2 for 24hr. For luciferase read, 4uL of Amplite Luciferase reporter gene assay reagent (AAT Bioquest, Inc. Sunnyvale, CA) was added to each well of the assay plates using FRD and incubated at room temperature for 30min. The luminescence signal was measured using a ViewLux plate reader (Perkin Elmer, Shelton, CT).
Potency means the concentration at half of the fitted maximal effect.

Compound | Potency | activity change, negative = inhibition
C/C=C1\C(=O)C[C@H]2[C@@H]3CCC4=CC(=O)CC[C@]4(C)[C@H]3CC[C@]12C | 5.99 µM (active) | 
NS(=O)(=O)c1cc2c(cc1C(F)(F)F)NC(Cc1ccccc1)NS2(=O)=O (stereo not given) | inactive | 
CC1=CC(=O)CCC1 | inactive | 
CCCCCCCCCCCl | inactive | 
COc1cc(O)cc(O)c1 | inactive | 
C=C(C)C(=O)OCCCCCCCCCCCCCCCCCC |  | 6.62% [at 19 µM]
CN1[C@@H]2CC[C@H]1CC(NC(=O)n1c(=O)[nH]c3ccccc31)C2 (stereo not given in full) | inactive | 
CCCCCCC(CCCCCCCCCCC(=O)OCC(COC(C)=O)OC(C)=O)OC(C)=O (stereo not given) | 1.06 µM (active) | 
O=C(O)C(O)[C@H](O)[C@@H](O)[C@H](O)[C@H](O)CO (stereo not given in full) | inactive | 
CCN(CC)C(=O)c1ccc(O)c(OC)c1 | inactive | 
NC(=O)Nc1nc2ccccc2[nH]1 | inactive | 
CC1(C)OC(=O)Nc2ccc(Br)cc21 | inactive | 
Nc1ccc2cc(S(=O)(=O)O)ccc2c1 | inactive | 
C=CCOCC(O)CS(=O)(=O)O (stereo not given) | inactive | 
NCCN1CCNC1=O | inactive | 
C=CCSCC1Nc2cc(Cl)c(S(N)(=O)=O)cc2S(=O)(=O)N1 (stereo not given) | inactive | 
Cc1cc(C)c(NC(=O)CN(CC(=O)O)CC(=O)O)c(C)c1Br | inactive | 
O=C(O)c1ccccc1S | inactive | 
CCCCCCCCCCCCCCCCCCOCC(O)CO (stereo not given) | inactive | 
OCCCCCCO | inactive | 

Compound | Potency | activity change, negative = inhibition
CCC(C(=O)NC(N)=O)c1ccccc1 (stereo not given) | inactive | 
COc1ccc(NC(C)=O)cc1 | inactive | 
COc1cc(C)cc(O)c1 | inactive | 
CCN1CCN(c2cc3c(cc2F)c(=O)c(C(=O)O)cn3C2CC2)CC1 | inactive | 
CCCCCC[C@@H](CCC)C(=O)O | inactive | 
CCCc1ccccc1O | inactive | 
N[C@@H](CS)C(=O)O | inactive | 
CCC(=O)c1cccc(Cl)c1 | inactive | 
CC(=O)OC(C)(C)C | inactive | 
CC(C)(C)C(=O)/C=C/c1ccc(Cl)cc1 | inactive | 
CC(C)CCCC(C)NCCC(C)C (stereo not given) | inactive | 
Cc1ccc(Nc2ccc(O)c3c2C(=O)c2ccccc2C3=O)cc1 | inactive | 
CC12CCC(CC1=O)C2(C)C (stereo not given) | inactive | 
NCCNC(=O)c1ccc(Cl)cn1 | inactive | 
Cc1cc(C)cc(OCC2CNC(=O)O2)c1 (stereo not given) | inactive | 
CC1(C)SC(C)(C)SC(C)(C)S1 | inactive | 
CCCCCOC(=O)Nc1nc(=O)n([C@@H]2O[C@H](C)[C@@H](O)[C@H]2O)cc1F | inactive | 
COC(=O)CCCCCCCCC(=O)OC | inactive | 
CC(=O)CCc1ccc(O)cc1 | inactive | 
O=C(O)c1cccc(C(=O)O)n1 | inactive | 

Source: PubChem BioAssay (Tox21)
